The structures appear in SMILES notation.

For the first test, the system named is Vero E6 infected with SARS-CoV-2. Kind of test: morphology score (similarity to uninfected cells); higher = more like uninfected cells. To be noted: 24 h.
On to `FC(F)(F)c1cc(CO[C@H]2CCCN[C@H]2c2ccccc2)cc(C(F)(F)F)c1` (10 µM), for which the morphology score is 0.777.

Consider `C[C@@H](NC(=O)[C@@H](N)Cc1ccc(O)cc1)C(=O)NCC(=O)N(C)[C@@H](Cc1ccccc1)C(=O)N[C@H](CO)CC[S+](C)[O-]` (stereo partly drawn) (10 µM), for which the morphology score was found to be 0.111.

In turn, `NCc1cc(O)no1` [muscimol] (10 µM) had a morphology score of -0.00274.

Molecule `O=C(NCCN1CCC2(CC1)C(=O)NCN2c1cccc(F)c1)c1ccc2ccccc2c1` (10 µM) yielded a morphology score of 0.766.

A further test shares this test system. Kind of test: SARS-CoV-2 infection rate relative to infected DMSO; higher = more infection, active = 60 or less. The conditions noted are these: 24 h.
Regarding `COC(=O)Nc1ccc2[nH]cc(CCNC(C)=O)c2c1` (10 µM), the SARS-CoV-2 infection rate was 108% (inactive).

Turning to `O=c1[nH]cc(F)c(=O)[nH]1` [5-fluorouracil] (0.833333 µM), the SARS-CoV-2 infection rate was 102% (inactive).

For the molecule `CC1(CN)Cc2ccccc2C1` (10 µM), the SARS-CoV-2 infection rate is 112% (inactive).

Consider `Cc1cc(O)c2c(=O)c3c(O)cc(O)c4c5c(O)cc(O)c6c(=O)c7c(O)cc(C)c8c1c2c(c34)c(c78)c65` [hypericin] (10 µM), for which the SARS-CoV-2 infection rate was 114% (inactive).

As for `Cc1oc2ccccc2c1CNC(=O)NCc1cccs1` (10 µM), the SARS-CoV-2 infection rate is 100% (inactive).

As to `C#C[C@]1(O)CC[C@H]2[C@@H]3CCC4=CC(=O)CC[C@@H]4[C@H]3CC[C@@]21CC` [norgestrel] (10 µM), the SARS-CoV-2 infection rate was 102% (inactive).

Take `CC(=O)[C@H]1CC[C@H]2[C@@H]3C[C@H](C)C4=CC(=O)CC[C@]4(C)[C@H]3[C@@H](O)C[C@]12C` [medrysone] (10 µM): the SARS-CoV-2 infection rate is 106% (inactive).

Turning to `NS(=O)(=O)c1ccc(-n2nc(C(F)(F)F)cc2-c2ccc(Cl)cc2)cc1` (10 µM), the SARS-CoV-2 infection rate was 106% (inactive).

`Cc1ccccc1N1CCN(S(=O)(=O)C[C@]23CC[C@H](C[C@@H]2NC(=O)[C@@H](N)CCS(C)(=O)=O)C3(C)C)CC1` (10 µM): the SARS-CoV-2 infection rate is 95% (inactive).

As to `Cc1ccc(C(=O)C(C)CN2CCCCC2)cc1` (stereo not drawn) [tolperisone] (10 µM), the SARS-CoV-2 infection rate is 83.5% (inactive).

Take `COc1ccc(NC(=O)c2ccc(-c3ccc(-c4noc(C)n4)cc3C)cc2)cc1N1CCN(C)CC1` (0.833333 µM): the SARS-CoV-2 infection rate is 102% (inactive).

Take `COc1c2ccoc2cc2oc(=O)ccc12` [bergapten] (10 µM): the SARS-CoV-2 infection rate was 108% (inactive).

With `O=C(NC(NC(=S)Nc1ccc(F)c([N+](=O)[O-])c1)C(Cl)(Cl)Cl)C(c1ccccc1)c1ccccc1` (stereo not drawn) (0.833333 µM), the SARS-CoV-2 infection rate is 104% (inactive).

For the molecule `O=C(C=Cc1ccccc1)NC(NC(=S)Nc1ccc(Cl)cc1)C(Cl)(Cl)Cl` (stereo not drawn) (10 µM), the SARS-CoV-2 infection rate is 106% (inactive).

As for `CN(N=O)C(=O)N[C@@H](C=O)[C@@H](O)[C@H](O)[C@H](O)CO` [streptozotocin] (10 µM), the SARS-CoV-2 infection rate was 96% (inactive).

Turning to `O=Nc1c(O)[nH]c2c(Cl)c(Cl)ccc12` (10 µM), the SARS-CoV-2 infection rate was 93.5% (inactive).

In the case of `Cc1cc(N)c2ccccc2[n+]1CCCCCCCCCC[n+]1c(C)cc(N)c2ccccc21` [dequalinium] (10 µM), the SARS-CoV-2 infection rate is 94% (inactive).

With `Cn1c(-c2ccccc2)nnc1S(C)(=O)=O` (10 µM), the SARS-CoV-2 infection rate was 86.5% (inactive).

Regarding `CC(C)(C)Cn1c(N)nc2ccc(-c3[nH]c(C(C)(C)C)nc3-c3ccc(F)cc3)nc21` (10 µM), the SARS-CoV-2 infection rate was 111% (inactive).

On to `NCc1ccccc1CC(=O)N[C@@H]1C(=O)N2C(C(=O)O)=C(CSc3nnnn3CC(=O)O)CS[C@H]12` [ceforanide] (10 µM), for which the SARS-CoV-2 infection rate is 100% (inactive).

On to `CC(C(=O)O)c1ccc(N2Cc3ccccc3C2=O)cc1` (stereo not drawn) [indoprofen] (10 µM), for which the SARS-CoV-2 infection rate is 110% (inactive).

As for `Cc1ncc(C)n2nc([C@@H]3C[C@H]3c3nc4c5cccnc5ccn4c3C)nc12` (10 µM), the SARS-CoV-2 infection rate is 106% (inactive).

For `CC(Cc1ccc(O)cc1)NCC(O)c1cc(O)cc(O)c1` (stereo not drawn) [fenoterol] (10 µM), the SARS-CoV-2 infection rate was 106% (inactive).

Take `CCCCCN(C)CCC(O)(P(=O)(O)O)P(=O)(O)O` [ibandronate] (10 µM): the SARS-CoV-2 infection rate was 111% (inactive).

Take `C[C@@H]1CCN(C(=O)CC#N)C[C@@H]1N(C)c1ncnc2[nH]ccc12` (10 µM): the SARS-CoV-2 infection rate is 106% (inactive).

Consider `O=S(=O)(O)NC1CCCCC1` [cyclamic-acid] (10 µM), for which the SARS-CoV-2 infection rate is 87.5% (inactive).

Take `Cc1ccccc1CN1C(=O)C2=C(CCN(Cc3ccccc3)C2)N2CCN=C12` (0.833333 µM): the SARS-CoV-2 infection rate is 82% (inactive).

With `CC(C)CCNC(=O)[C@H](CC(C)C)NC(=O)[C@H]1O[C@@H]1C(=O)O` [loxistatin-acid] (10 µM), the SARS-CoV-2 infection rate was 88% (inactive).

Turning to `COc1cc2/c(=N/c3ccc(Br)cc3F)nc[nH]c2cc1OCC1CCN(C)CC1` [vandetanib] (10 µM), the SARS-CoV-2 infection rate is 102% (inactive).
